Where “and” joins values, the source holds several entries; their conditions need not be identical. Equal entries are not always repeated. Compounds without any hit were thinned out: in the full panel of roughly 83,000, 20% have a hit.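 Plates (96-well) were seeded with cells, treated with compound at one concentration, and incubated for 48 hours before percent growth was determined.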 Calls of active or inactive are those of the source.
Each compound was assayed on CCRF-CEM leukemia (assay: NCI-60 one-dose screen, 48 h (100 = growth as untreated, 0 = no growth, -100 = all killed)). Details: 10 µM unless noted.
Experimental: Growth inhibition of the CCRF-CEM human tumor cell line is measured as a screen for anti-cancer activity. Cells are grown in 96 well plates and exposed to the test compound for 48 hours. Compounds are tested at a single concentration, which is 10^-5 M for most compounds. The reported endpoint is percent growth (GI% or GIPRCNT), where numbers from 0 - 100% represent growth inhibition, and numbers from -100% - 0 represent cell death. For example, a value of 40 represents 60% growth inhibition. A value of 0 means no net growth occurred over the course of the experiment. A value of -40 indicates 40% of cells at the beginning of the experiment died by the end of the experiment. A value of -100 means all cells are dead at the end of the experiment.
NCI-60 Human Tumor Cell Lines Screen was performed using the standard one-dose NCI protocol, which is described in more detail at https://dtp.cancer.gov/discovery_development/nci-60/default.htm.
Compounds with GIPRCNT values below 10 were considered active. Activity score was based on GIPRCNT using the following formula: […]
Score is 0 for GIPRCNT values of 100 or above, 50 for GIPRCNT values of 0, and 100 for GIPRCNT values of -100.

| Structure (SMILES) | growth |
| --- | --- |
| CCN(CC)CCNC(=O)c1ccc(NCN2C(=O)NC(c3ccccc3)(c3ccccc3)C2=O)cc1 | 101% (inactive) |
| CC(=O)Nc1ccc2oc(=O)ccc2c1 | 109% (inactive) |
| CCOC(=O)c1csc(N)n1 | 91% (inactive) and 98.5% (inactive) |
| CC1(CO)CCCC1NCCNC1CCCC1(C)CO (stereo not given) | 99.6% (inactive) |
| O=C(O)C1CSCN1 (stereo not given) | 100% (inactive) and 121% (inactive) |
| c1ccc2c[n+](Cc3ccc4ccccc4n3)ccc2c1 | 76.8% (inactive) |
| CSc1nc(N)c(N)c(N)n1 | 64.7% (inactive) |
| CCCC(=O)Oc1ccc(CC)cc1 | 107% (inactive) |
| CCCCCc1cc[n+](CC(=O)c2ccccc2)cc1 | 92.2% (inactive) and 99.4% (inactive) |
| CCOc1ccc(/C=C\C(=O)O)cc1 | 96% (inactive) |
| Cc1onc(-c2c(F)cccc2Cl)c1-c1ncc(-c2ccc(Cl)cc2)o1 | 41.5% (inactive) |
| CCOC(=O)c1ccncc1 | 108% (inactive) |
| Oc1cccnc1CN1CCOCC1 | 103% (inactive) and 88.7% (inactive) |
| Nc1ccccc1SC1CC(=O)N(c2ccc(I)cc2)C1=O (stereo not given) | 89.7% (inactive) |
| NCCCCCC(=O)O | 101% (inactive) and 90.4% (inactive) and 108% (inactive) |
| O=C1C=CC(=O)N1Cc1ccco1 | 101% (inactive) |
| CC(=O)c1cccc(OC(=O)c2ccccc2)c1 | 97.8% (inactive) |
| Cc1cnc(N)s1 | 99.4% (inactive) |
| CCOC(=O)C(N)Cc1cc(I)c(O)c(I)c1 (stereo not given) | 100% (inactive) and 103% (inactive) |
| CCn1c2ccc(N(C)C)cc2c2cc(N(C)C)ccc21 | 85.5% (inactive) |

| Structure (SMILES) | growth |
| --- | --- |
| COC(=O)C(Cc1cn(C(C)=O)c2ccccc12)P(=O)(OC)OC (stereo not given) | 110% (inactive) |
| O=C(O)/C=C/C=C/c1ccccc1 | 102% (inactive) and 95.1% (inactive) |
| O=C(N=C1C(=O)C2(CCCCC2)C2(N=C(c3ccccc3)OC2=O)C12CCCCC2)c1ccccc1 (stereo not given) | 37.4% (inactive) |
| OCCSc1ccc(Cl)cc1 | 119% (inactive) and 96.7% (inactive) |
| N#CC(=S)Nc1ccc(Cl)c(Cl)c1 | 28.4% (inactive) |
| CC(NC(=O)CCl)c1ccccc1 (stereo not given) | 105% (inactive) |
| CCc1ccc(OC(=O)CCl)cc1 | 104% (inactive) |
| C/C=C/C(=O)OCCCCCCCCCCCC | 117% (inactive) |
| Cc1cc2ccccc2c2cc3ccccc3cc12 | 97% (inactive) |
| O=[N+]([O-])c1cccc2ccc(N/N=C/c3ccccc3O)nc12 | 3.42% (active) and 86.9% (inactive) |
| O=C(Nc1ccccc1)OCC(CN1CCCCC1)OC(=O)Nc1ccccc1 (stereo not given) | 82.3% (inactive) |
| O=C(O)c1ccc2c3ccc(C(=O)O)c4c(C(=O)O)ccc(c5ccc(C(=O)O)c1c25)c43 | 111% (inactive) |
| CC(=O)Oc1ccc(C2(c3ccc(OC(C)=O)cc3)C(=O)Nc3ccccc32)cc1 | 97.9% (inactive) and 86.7% (inactive) |
| COC(=O)c1ccccc1Cl | 100% (inactive) |
| O=C1C2=C(Nc3cc(Cl)ccc3N2)OC1c1c[nH]c2ccc(COc3ccccc3)cc12 (stereo not given) | 64.1% (inactive) |
| CS(=O)(=O)c1nsc(N)n1 | 106% (inactive) |
| CN(C)CC(CN(C)C)C(O)c1ccccc1 (stereo not given) | 104% (inactive) |
| Nc1nc(-c2ccccn2)cc(-c2cc(-c3ccccn3)nc(N)n2)n1 | 101% (inactive) |
| COc1ccc(CCO)cc1 | 101% (inactive) |
| Cc1nc(Nc2ccc(Cl)cc2)c2cnn(-c3ccccc3)c2n1 | 26.1% (inactive) |
